Data reported in PubChem BioAssay AID492967 (ICCB-Longwood Screening Facility, Harvard Medical School, 2010).
About 320 (0.23%) of roughly 140,000 compounds were called active. This is one part of a sample in which actives are shown more often than they occur. A number with no mark means an inactive call. Cut-off read from the data, not from the text of the source: active = z-score mostly below about -2.9 (no sharp cut-off); inactive = mostly above about -1.9.

tested on: CapD gamma-glutamyltranspeptidase (Bacillus anthracis Ames Ancestor); assay: Bacillus anthracis CapD inhibitors, primary screen, biochemical, fluorescence intensity (AID 492967); conditions: purified CapD enzyme, fluorescence intensity read-out; active compounds read low

SMILES | z-score
O=C(Oc1ccc(C=Nc2cccc(Br)c2)cc1)c1ccccn1 | -0.36
CCN1C(=O)/C(=C/c2ccccc2)SC1=S | 0.005
C=CCN1CCN(C(=O)C2CC2)CC1 | 0.655
CCn1c2ccccc2c2cc(CN3CCN(C(=O)c4ccccc4OC)CC3)ccc21 | 14
O=C(NCCCN1CCCCC1)c1cc(-c2ccncc2)nc2ccccc12 | 0.14
FC(F)(F)c1cccc(N2CCN(C(=S)Nc3ccccc3)CC2)c1 | -0.215
Cc1ccc2cc3cc(C(=O)NCc4ccc(F)cc4)oc3nc2c1 | 50.4
Cc1ccc2c(c1)c1c3n2CCN(S(C)(=O)=O)C3CCC1 (stereo not drawn) | 0.19
NC(=S)c1ccc(-c2csnn2)cc1 | -0.465
CCCCCNC(=O)c1ccc2c(c1)[nH]c(=S)n1c3ccccc3nc21 | -0.3
COc1ccc(C(Nc2ncnc3c2ncn3C2CC=C(CO)CC2)(c2ccccc2)c2ccccc2)cc1 (stereo not drawn) | -0.275
Cc1ccc(Oc2cc(Oc3ccc(C)cc3)c3noc4c3c2C(=O)c2ccccc2-4)cc1 | 0.03
O=C(CSc1ccc(Cl)cc1)N1CCC(C(F)(F)F)CC1 | 0.56
O=C(c1ccc(C(F)(F)F)cc1)N1CCC(c2nnc(-c3ccccc3)o2)CC1 | -0.12
CC1CCN(c2nc3nonc3nc2Nc2cccc(Br)c2)CC1 | 0.265
O=C(COc1ncn(-c2ccccc2)n1)N/N=C/c1cc(OCc2ccccc2)cc(OCc2ccccc2)c1 | -1.07
C=CCn1c(=S)sc2c(=O)[nH]c(C)nc21 | -5.7 (active)
COC(=O)c1c(NC(=O)Cn2nc([N+](=O)[O-])c(Br)c2C)sc2c1CCC(C)C2 (stereo not drawn) | -0.48
CCCC(C(=O)O)N1C(=O)/C(=C/c2ccc(O)c(OCC)c2)SC1=S (stereo not drawn) | -7.48 (active)
CC1(C)CC(=O)C(=Cc2c[nH]c3ccccc23)C(=O)C1 | -4.71 (active)
COc1cc2c(cc1OC)C(c1ccc(Cl)cc1)NC(=O)C2 (stereo not drawn) | -0.115
CCO/C=C1\C(=O)N(c2ccc(C)cc2C)C(=O)c2cc(OC)ccc21 | 0.06
O=C(NCCO)c1ccc(/C=N/O)nc1 | 0.075
CCOC(=O)CC(=O)CSc1nc2c(sc(=S)n2CCc2ccccc2)c(=O)n1Cc1ccco1 | 0.52
O=C(CC(NCc1ccco1)C(=O)O)Nc1cccc(C(F)(F)F)c1 (stereo not drawn) | -0.155
O=C1CC(c2c(Cl)cccc2Cl)c2ccc3ccccc3c2N1 (stereo not drawn) | 0
COc1ccc(C2CC(=O)C3=C(C2)Nc2ccc4ccccc4c2C3c2ccc3c(c2)OCO3)cc1 (stereo not drawn) | 1.5
COc1ccc(C(=O)NNC(=O)C2CCN(c3ccc(C(F)(F)F)cn3)CC2)cc1 | 3.11
